Most compounds without a hit are left out; they make up all but 1.6% or so of the library.
MLLE-PAM2 inh = blocks PAM2 peptide binding to the PABP1 MLLE domain | P11940 | GST-MLLE / FITC-PAM2 fluorescence polarization | inhibition, % at 20 µM | 360,000 tested, 0.36% active | AID 588489; in the data active = inhibition above about 35%, passing the limit was not always enough;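 note: plate controls were DMSO wells with GST-MLLE for no effect and wells lacking GST-MLLE protein for full effect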
eIF4H FP inh = inhibitors of RNA binding by human eIF4H; 290,000 tested, 0.94% active; inhibition, % at 35 µM; eIF4H fluorescence polarization binding assay;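 note: calls also rest on retests at 20 µM and on dose response follow-up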
eIF4E 4G PPI = inhibitors of eIF4E and eIF4G interaction in translation initiation; inhibition, % at 21.7 µM; TR-FRET eIF4E-eIF4GI(517-606) binding, 2 h; 220,000 tested, 0.37% active; P63073+Q04637;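 active = inhibition above about 30%, limit read from the data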;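 note: 0% = full FRET control wells and 100% = background wells lacking eIF4GI fragment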
PABP FP inh = blocks human PABP binding to poly(A) RNA; P11940; fluorescence polarization; inhibition, % at 35 µM; 290,000 tested, 1% active;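 note: calls also rest on retests at 20 µM and on dose response follow-up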
PERK inhibitor = blocks human PERK kinase; CHO PERK-DD fusion, SEAP luminescence translation reporter; inhibition, % at 5.6 µM; 220,000 tested, 0.17% active; AID 1416;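 active = inhibition above the mean inhibition of all tested compounds plus 3 SD, set separately per screening campaign, cut at about 2.9% in these data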;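 note: PERK kinase domain activated by AP20187 dimerizer at 100 nM; 0% = DMSO with dimerizer and 100% = rapamycin at 8.4 µM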
Numbers without * were called inactive; i = inactive; u = inconclusive; x = no result given; + = active, no number. Unless noted, the rule behind the calls is not given here.

SMILES	MLLE-PAM2 inh	eIF4H FP inh	eIF4E 4G PPI	PABP FP inh	PERK inhibitor
O=C(NNS(=O)(=O)c1ccccc1)c1cccnc1	-13	-8	1	-5	-1
Cc1[nH]nc2c(=S)[nH]c(=O)[nH]c12	40*	x	x	x	x
CCOC(=O)C(CSCC(=O)c1ccc(Cl)cc1Cl)NC(=O)OC(C)(C)C (stereo unspecified)	49*	-7	-1	3	0
Cc1[nH]n(C2=NCCS2)c(=O)c1N=Nc1ccccc1	40*	1	-8	11	1
COc1cccc(-c2noc(-c3ccoc3C)n2)c1	-16	2	0	25	3.1*
CCOc1ccc(C2Nc3cccc4cccc(c34)N2)cc1OC	-11	103*	4	11*	0
O=C1c2ccccc2-c2onc3c(N4CCN(CCO)CC4)cc(N4CCN(C(=O)c5ccco5)CC4)c1c23	-76	83*	x	72*	x
COc1ccc(S(=O)(=O)N2CCOCC2)cc1NS(=O)(=O)/C=C/c1ccccc1	1	-7	1	-6	0
COc1ccc(/C=C(/NC(=O)c2ccccc2)C(=O)N/N=C/c2ccncc2)c(OC)c1	-11	+	5	70	0
O=C1/C(=C/c2ccncc2)Oc2cc(OS(=O)(=O)c3ccccc3)ccc21	-8	6	1	-10	-1
Cc1onc(-c2ccccc2)c1C(=O)Nc1ccc(C(=O)N2CCCCC2)cc1	2	1	x	-7	x
O=C(O)c1ccc2[nH]c3c(c2c1)CSCC3	33	56*	5	41	-1
COc1ccc(C)cc1S(=O)(=O)N(CC(=O)N1CCOCC1)c1cc(C)cc(C)c1	-8	-8	x	-6	x
O=C(N/N=C/c1ccncc1)c1cccc(S(=O)(=O)Nc2ccc(Cl)cc2)c1	10	70*	92*	10	0
O=C(O)c1cnn2c(C(F)(F)F)cc(-c3ccco3)nc12	6	78*	6	35*	0
CCOC(=O)c1c(C)oc2c1c(C=NCCO)c(O)c1ccccc12	52*	u	2	10	0
O=c1cc(-c2ccccc2)[nH]c2[nH]n(-c3ccccc3)c(=O)c12	11	-3	-1	8	1
O=S(=O)(c1ccc2ccccc2c1)N1CCCCCC1	-7	-15	0	-7	1
Cc1cc(C)cc(N2C(=O)CC(Sc3ccccc3C(=O)O)C2=O)c1 (stereo unspecified)	41*	-4	5	4	0
CCOc1ccccc1C(=O)N1CCN=C1SCc1cccnc1	40*	-5	7	-6	0
O=C(c1ccccc1F)N1CCN=C1SCc1cccnc1	5	-8	-4	5	0
CCN(CC)S(=O)(=O)c1ccc(Cl)c(C(=O)Nc2cccnc2)c1	5	-9	x	-9	x
COc1ccc(-n2ccnc(SCC(=O)NC3CCCCC3)c2=O)cc1	24	-9	x	-4	x
CN(C)c1cc(Nc2ccc(O)cc2)c([N+](=O)[O-])c2nonc12	0	-11	7	1	-1
CCCC(=O)Nc1cc(-c2nn(C)c(=O)c3ccccc23)ccc1N1CCOCC1	-4	0	-1	1	-1
SMILES	MLLE-PAM2 inh	eIF4H FP inh	eIF4E 4G PPI	PABP FP inh	PERK inhibitor
CCc1nnc(NC(=O)CCC(=O)N2CCN(Cc3ccccc3)CC2)s1	-1	6	3	20	0
O=C(NC12CC3CC(CC(C3)C1)C2)c1ccc(=O)oc1	10	-2	-3	3	1
Cc1cc(N2CCN(C(=O)c3ccco3)CC2)n2nc(C)c(-c3ccccc3)c2n1	12	-7	-1	4	-1
COc1ccccc1NC(=O)CSc1nnc(CCC(=O)Nc2ccccc2F)n1C	-2	16	5	12	3.9*
O=C(NC1CCC(O)CC1)c1cc(-c2ccco2)nc2ccccc12 (stereo unspecified)	10	85*	40*	4.8*	1
COc1cccc(NC(=O)c2c(C)nn(-c3ccccc3)c2Cl)c1	2	0	x	8	x
COc1cc(C2C3=C(Nc4nc(N)[nH]c(=O)c42)c2ccccc2C3=O)ccc1O (stereo unspecified)	15	93*	1	73*	1
Cc1cc2c(n1-c1ccc(C(=O)O)cc1)CCCCC2	x	91*	x	82*	x
O=S1(=O)CC/C(=N/Nc2ccc(C(F)(F)F)cn2)c2cc(F)ccc21	14	5	87*	31	0
COc1ccc(NC2=NCCC(=O)N2Cc2cccs2)cc1	-1	-3	-2	21	1

Bioassay records deposited in PubChem by several laboratories.
